This is an account of results in PubChem BioAssay (NCI).

SMILES strings stand for the structures. The panel holds about 83,000 compounds, 20% with a hit somewhere; the sample as a whole holds those more often.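 Method: cells in 96-well plates; compound added at one concentration; 48 h incubation; percent growth measured; values under 10 scored active.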 A number with no mark means an inactive call. Calls of active or inactive are those of the source.

Test in all cases: NCI-60 one-dose screen, 48 h (100 = growth as untreated, 0 = no growth, -100 = all killed)
Details in all cases: 10 µM unless noted

For test [1], the system named is T-47D breast.
The subject of test [2] is BT-549 breast.
Test [3] has as its system MDA-MB-435 melanoma.
Test [4] deals with SW-620 colon.
Test [5] concerns MCF7 breast.
The test system of test [6] is HCT-116 colon.
The test system of test [7] is HCC-2998 colon.
For test [8], the system named is KM12 colon.

Consider `CCCCn1c(=O)c(C2CNC(=O)c3ccccc3N2)cc2ccccc21` (configuration not stated), for which the growth in test [1] was 93.7%; in test [2], 97.8%; in test [3] it was 105%; in test [4], 99.2%; in test [5], 99.6%; in test [6] it was 94.9%. Moreover, the growth is 108% in test [7] and 101% in test [8].
For `CC(C)CCC[C@@H](C)[C@H]1CC[C@H]2[C@@H]3CC[C@H]4C/C(=N/O)CC[C@]4(C)[C@H]3CC[C@]12C`, the growth was 103% in test [1]; 108% in test [2]; 103% in test [3]; 97.9% in test [4]; 103% in test [5]; 109% in test [6]. The growth in test [7] is 86.3%; in test [8], 108%.
With `O=S(=O)(NCCNc1cc(-c2cn(-c3ccccc3)nc2-c2ccccc2)ccn1)c1cccc2ccccc12`, the growth was 24.3% in test [1]; 49.3% in test [2]; 46.3% in test [3]; 62.5% in test [4]; 28.2% in test [5]; 34.8% in test [6]. Also, the results for the growth in test [7] and in test [8] were 56.4% and 41.6%, respectively.
For `COc1ccc(-n2c(C)cc(-c3ccccc3)c2C)cc1`, the growth in test [1] is 27.5%; in test [2] it was 47%; in test [3], 12.1%; in test [4], 41.2%; in test [5], 28%; in test [6], 21%. Besides, the growth in test [7] is 35.1%; in test [8], 37.7%.
As to `CCSc1nnc(NC(=O)COc2ccc(Cl)cc2C)s1`, the growth in test [1] was 96%; in test [2], 110%; in test [3], 84%; in test [4] it was 102%; in test [5], 91%; in test [6] it was 103%. Further, the growth was 131% in test [7] and 109% in test [8].
Turning to `COc1ccc(/C=C/C(=O)c2ccc(NC(=O)CN3CCN(c4cc5c(cc4F)c(=O)c(C(=O)O)cn5C4CC4)CC3)cc2)cc1`, the growth was 98.7% in test [1]; 92.6% in test [2]; 98.6% in test [3]; 113% in test [4]; 91.9% in test [5]; 25.1% in test [6]. For the same compound, the growth in test [7] is 100%; in test [8], 106%.
As to `CC(C)C[C@H](NC(=O)Cn1ccc(NCc2ccccc2)cc1=O)B(O)O`, the growth is -14.6% (active) in test [1]; 3.58% (active) in test [2]; -62.2% (active) in test [3]; 4.73% (active) in test [4]; 28.9% in test [5]; -47.7% (active) in test [6]. The growth in test [7] is 0.885% (active); in test [8], 24.7%.
In the case of `CCOC(=O)[C@H](CSSc1ncnc2cc[nH]c12)NC(=O)[C@@H](C)c1ccc2cc(OC)ccc2c1`, the growth was 23.3% in test [1]; 46.3% in test [2]; 24.4% in test [3]; 19.3% in test [4]; 8.81% (active) in test [5]; 11.1% in test [6]. Moreover, the growth is 25.4% in test [7] and 23.5% in test [8].
As to `O=C(/C=C/c1ccccc1)n1c(-c2ccc(Cl)cc2)nc2ccccc21`, the growth in test [1] is -4.25% (active); in test [2], -50.5% (active); in test [3] it was -44.3% (active); in test [4], -55.1% (active); in test [5], 10.3%; in test [6] it was -71.5% (active). For the same compound, the growth in test [7] was 5.08% (active); in test [8] it was -62.9% (active).
On to `O=S(=O)(NCCCNc1cc(-c2cn(-c3ccccc3)nc2-c2cccc(O)c2)ccn1)c1cccc2ccccc12`, for which the growth in test [1] was 33.1%; in test [2], 37.1%; in test [3], 32.8%; in test [4], 22.5%; in test [5], 15.8%; in test [6], 28.1%. The growth in test [7] is -71% (active); in test [8], 25.5%.
As to `Cc1ccc2nc(SCn3nnc4ccccc4c3=O)[nH]c2c1`, the growth was 97% in test [1]; 105% in test [2]; 101% in test [3]; 90.6% in test [4]; 87.2% in test [5]; 97.1% in test [6]. Besides, the growth in test [7] is 95.5%; in test [8] it was 161%.
Regarding `O=C(/C=C/CN1CCOCC1)Nc1cc2c(Nc3cccc(Cl)c3F)ncnc2cc1OCCOC(F)F`, the growth is 15.1% in test [1]; 86% in test [2]; 97.2% in test [3]; 90.7% in test [4]; 65.5% in test [5]; 82.9% in test [6]. Besides, the growth in test [7] was 86.2%; in test [8], 90.2%.
As for `CCCOC(=O)C1(O)CCCC1`, the growth in test [1] was 97.2%; in test [2], 113%; in test [3], 101%; in test [4], 104%; in test [5], 97.9%; in test [6], 97.3%. Moreover, the growth in test [7] is 108%; in test [8], 116%.
With `O=C(Nc1ccc(I)cc1)c1cc([N+](=O)[O-])ccc1O`, the growth was 29.9% in test [1]; 34.3% in test [2]; 38.5% in test [3]; 35.2% in test [4]; 18.9% in test [5]; 19.3% in test [6]. Moreover, the figures for the growth in test [7] and in test [8] were 16.1% and 21%, respectively.
